Laboratory results taken from PubChem BioAssay (NCI).
Values joined by “and” are separate entries in the source; they are usually repeats but may differ in a detail not shown here. Equal entries are not always repeated. Compounds without any hit were thinned out: in the full panel of roughly 83,000, 20% have a hit.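 Cell lines were cultured in 96-well plates, exposed to a single compound concentration, and assessed for percent growth 48 hours later.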 A number with no mark means an inactive call. Active and inactive are the calls of the source. The calls were made as follows: active = growth percent below 10; inactive = the rest.

Experiments:
Assay in all cases: NCI-60 one-dose screen, 48 h (100 = growth as untreated, 0 = no growth, -100 = all killed)
Details in all cases: 10 µM unless noted
T-47D breast = test system: T-47D breast
BT-549 breast = test system: BT-549 breast
MDA-MB-435 melanoma = test system: MDA-MB-435 melanoma
SW-620 colon = test system: SW-620 colon
MCF7 breast = test system: MCF7 breast
HCT-116 colon = test system: HCT-116 colon
HCC-2998 colon = test system: HCC-2998 colon
KM12 colon = test system: KM12 colon

Structure (SMILES) | growth (T-47D breast) | growth (BT-549 breast) | growth (MDA-MB-435 melanoma) | growth (SW-620 colon) | growth (MCF7 breast) | growth (HCT-116 colon) | growth (HCC-2998 colon) | growth (KM12 colon)
Cc1ccccc1N=C(N)Nc1ccccc1C (tested in a mixture with another compound) | 76.6% | 96.1% | 89.5% | 74.9% | 94.2% | 83.4% | 97.8% | 64.6%
Cc1cc(N/N=C/c2ccccn2)nc2ccccc12 | 24.1% | 15.1% | 29.6% | 18.5% | 14% | 17.6% | 24.7% | 24.5%
Cc1cc2cccnc2c2ncccc12 | 2.22% (active) | 36% | 35.9% | 31.6% | 3.96% (active) | 14% | 29.5% | 28.5%
S=C=Nc1ccc(N2CCOCC2)cc1 | 74.3% | 97.1% | 92% | 103% | 79.3% | 86.6% | 99.3% | 103%
Cn1c(-c2ccccc2)c(/C=C/C2=[N+](C)c3ccccc3C2(C)C)c2ccccc21 | -3.22% (active) | 22.1% | 2.09% (active) | 14.3% | 4.58% (active) | 9.76% (active) | 27% | -22.8% (active)
OC(c1cc(-c2ccc(C(F)(F)F)cc2)nc(C(F)(F)F)c1)C1CCCCN1 (stereo not drawn) | -69.2% (active) and -89.5% (active) and -17.2% (active) | 52.1% and 93.5% and 85.3% | -63% (active) and -91.8% (active) and 6.26% (active) | -80.4% (active) and -84.6% (active) and -55.6% (active) | -88% (active) and -86.5% (active) and -59.3% (active) | -82% (active) and -96.2% (active) and 3.87% (active) | -66.8% (active) and -95% (active) and -74.6% (active) | -80.1% (active) and -85.2% (active) and -62.3% (active)
CN=C(N)N/N=C(\c1ccccc1)c1ccc(Br)cc1 | 39.3% | 21.5% | -60.8% (active) | 29.4% | 4.81% (active) | 8.58% (active) | -61.1% (active) | 9.22% (active)
O=[N+]([O-])c1ccc(C2N(Cc3ccc(Cl)cc3)CCN2Cc2ccc(Cl)cc2)cc1 | 90% | 98.2% | 91.5% | 98.1% | 87.3% | 72.8% | 95.4% | 101%
C/C(=N/NC(N)=S)c1ccc(C)cc1 | 22% | 105% | 96.1% | 75.3% | 25.6% | 8.6% (active) | 110% | 104%
CCCCCCN(CCCCCC)CCCNc1nccc2ccccc12 | -13.6% (active) | 39.7% | 0.549% (active) | 6.78% (active) | -28% (active) | 8.24% (active) | -59.4% (active) | 9.96% (active)
O=C(c1ccccc1)C(Br)C(Br)c1ccccc1 (stereo not drawn) | 31% | 101% | 74.6% | -76.9% (active) | 31.3% | -95.7% (active) | 93.3% | 55.1%
Cc1ccc(/C=C2\CNC/C(=C\c3ccc(C)cc3)C2=O)cc1 | 14% | -72.2% (active) | -47.5% (active) | -44.1% (active) | 1.76% (active) | -60% (active) | -81.3% (active) | -78.6% (active)
S=C(SSC(=S)N1CCOCC1)N1CCOCC1 | 79.8% | 141% | 53.6% | -57.5% (active) | 66.5% | 40.1% | 49.6% | 69.5%
CCOc1ccc(Nc2nc3c(s2)C(=O)c2ccccc2C3=O)cc1 | 59% | 87.4% | -80.2% (active) | 70% | 42.9% | 52.7% | 118% | 81.4%
Cc1cc(=O)oc2cc(O)cc(O)c12 | 90.5% | 101% | 94.7% | 92% | 98% | 90.5% | 111% | 111%
COc1ccc(C(OCC2OC(n3ccc(NC(=O)c4ccccc4)nc3=O)C(O)C2O)(c2ccccc2)c2ccccc2)cc1 (stereo not drawn) | 40.2% | 44.3% | 31.1% | 56% | 13.3% | 3.43% (active) | 75.8% | 19.2%
Cc1cc(I)nc2ccccc12 | 95.8% | 104% | 112% | 107% | 101% | 106% | 103% | 115%

Structure (SMILES) | growth (T-47D breast) | growth (BT-549 breast) | growth (MDA-MB-435 melanoma) | growth (SW-620 colon) | growth (MCF7 breast) | growth (HCT-116 colon) | growth (HCC-2998 colon) | growth (KM12 colon)
c1ccc2sc(SSN3CC4CCC(CC4)C3)nc2c1 | 96.5% | 126% | 108% | 110% | 107% | 103% | 123% | 145%
NCCCN(CCCN)CCCNCc1c2ccccc2c(CNCCCN(CCCN)CCCN)c2ccccc12 | 80.9% | 103% | 107% | 100% | 97.1% | 90.6% | 97.6% | 97.2%
S=c1[nH]c2cc(Cl)ccc2s1 | 90.4% | 100% | 98.8% | 113% | 95.2% | 96.6% | 97.4% | 96.5%
COc1ccc(C(Cn2ccnc2)Sc2ccc(Cl)c(Cl)c2)cc1 (stereo not drawn) | 79.3% | 73.2% | 84.1% | 80.9% | 79.6% | 48.5% | 108% | 73.7%
CCCCN(CCCC)CCCCCCCCCCO | 94.6% | 102% | 107% | 103% | 99% | 90.2% | 103% | 103%
CC(C)(C)c1ccc(O)c(Br)c1 | 103% | 102% | 92.1% | 92.4% | 95.3% | 93.2% | 98% | 104%
Clc1ccccc1C(c1ccccc1)(c1ccccc1)n1ccnc1 | 13.4% | 42.5% | 33.8% | 43.6% | 18.3% | 22.3% | 52% | 27%
Cc1cc(C(=C2C=CC(=Nc3ccccc3)C=C2)c2ccc(Nc3ccccc3)cc2)ccc1N | -50.1% (active) | -88.9% (active) | -68% (active) | -70.4% (active) | -44.3% (active) | 0.559% (active) | -90.7% (active) | -89.2% (active)
Cc1nnc(N/N=C/c2ccc([N+](=O)[O-])o2)[nH]c1=O | -6.92% (active) | -22.1% (active) | 12% | 18.7% | 3.92% (active) | 9.54% (active) | 22.2% | 14.2%
CC(=O)OC1CC2CCC1(C)C2(C)C (stereo not drawn) | 99.2% | 112% | 96.4% | 98.1% | 103% | 107% | 108% | 104%
COc1ccc2c(c1)c(CC(=O)O)c(C)n2C(=O)c1ccc(Cl)cc1 | 107% | 66.9% | 96.8% | 98.8% | 83.7% | 95.2% | 108% | 99.2%
S=C1SCN(Cc2cccs2)CN1Cc1cccs1 | 56.5% | 98.5% | 93.3% | 82.4% | 43.9% | 99.4% | 116% | 91.2%
CCCCCCCCCCCC[n+]1ccc2ccccc2c1 | 5.61% (active) | -73.4% (active) | -69.6% (active) | -30% (active) | -10.3% (active) | -74.7% (active) | -84.7% (active) | -89.2% (active)
O=C1c2ccccc2C(=O)c2c(O)c(Cl)cc(O)c21 | 28.1% | 98.7% | 102% | 72.6% | – | 6.19% (active) | 102% | 83.7%
O=[N+]([O-])c1cc(-c2ccccc2)c(O)c([N+](=O)[O-])c1 | 83.2% | 52.2% | 85.5% | 98.2% | 77% | 86.8% | – | 84.1%
O=C(CBr)c1ccc(OC(=O)c2ccccc2)cc1 | 95.7% | 105% | 106% | 88.4% | 92.5% | 75.6% | – | 106%
NC(=Nc1nc(-c2ccccn2)cc2ccccc12)c1ccccn1 | 16.4% | 23.3% | 22.9% | 11.8% | 9.19% (active) | 5.82% (active) | – | 16%
